Assay results reported in PubChem BioAssay (NCI).
About 83,000 compounds went through this panel and 20% of them were active in at least one assay; those are over-represented in the sample as a whole.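 Compound tested at a single concentration for 48 hours in 96-well plates; a percent growth value below 10 was scored as active.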 A number with no mark means an inactive call. Calls of active or inactive are those of the source.

Tests used:
Experiment in all cases: NCI-60 one-dose screen, 48 h (100 = growth as untreated, 0 = no growth, -100 = all killed)
Conditions in all cases: 10 µM unless noted
RPMI-8226 leukemia = test system: RPMI-8226 leukemia
OVCAR-8 ovarian = test system: OVCAR-8 ovarian
OVCAR-5 ovarian = test system: OVCAR-5 ovarian
OVCAR-4 ovarian = test system: OVCAR-4 ovarian
SK-OV-3 ovarian = test system: SK-OV-3 ovarian
IGROV1 ovarian = test system: IGROV1 ovarian
OVCAR-3 ovarian = test system: OVCAR-3 ovarian
HS 578T breast = test system: HS 578T breast
NCI/ADR-RES ovarian = test system: NCI/ADR-RES ovarian
T-47D breast = test system: T-47D breast

| Structure (SMILES) | growth (RPMI-8226 leukemia) | growth (OVCAR-8 ovarian) | growth (OVCAR-5 ovarian) | growth (OVCAR-4 ovarian) | growth (SK-OV-3 ovarian) | growth (IGROV1 ovarian) | growth (OVCAR-3 ovarian) | growth (HS 578T breast) | growth (NCI/ADR-RES ovarian) | growth (T-47D breast) |
| --- | --- | --- | --- | --- | --- | --- | --- | --- | --- | --- |
| COc1ccc(-c2csc(N/N=C/c3c(-c4ccc(S(C)(=O)=O)cc4)nc4ccccn34)n2)cc1 | 91.4% | 103% | 108% | 105% | 136% | 115% | 124% | 118% | 110% | 87.8% |
| Cn1c(SCC(=O)Nc2ccc(-c3nc4ccc([N+](=O)[O-])cc4[nH]3)cc2)nc2ccccc2c1=O | 94.7% | 77.8% | 96% | 67.5% | 120% | 75.9% | 90.6% | 81.5% | 88.9% | 72.1% |
| CCN1C(=S)N(c2ccccc2)C2NC(=O)N(/N=C/C=C/c3ccccc3OC)C21 (stereo not given) | 92.6% | 73.1% | 97.7% | 81.1% | 115% | 92.1% | 93.9% | 78.7% | 99.4% | 93.3% |
| COC(=O)C1CCCN(S(=O)(=O)/N=C2\NC(=O)NC2=C(Cl)Cl)C1 (stereo not given) | 0.297% (active) | 105% | 130% | 119% | 106% | 107% | 122% | 110% | 111% | 68.2% |
| COc1ccc(-c2nc3ccc(-c4nnc(SCC(=O)Nc5ccc(C(=O)/C=C/c6ccc(Cl)cc6)cc5)o4)cc3[nH]2)cc1OC | 75.5% | 106% | 95.2% | 108% | 111% | 91.9% | 116% | 96% | 108% | 89.4% |
| COc1cc2nc(-c3ccc(C(F)(F)F)cc3)cc(OCCCNCC3CCCO3)c2cc1OC (stereo not given) | -13.1% (active) | 35.6% | 40.6% | 62.4% | 86.2% | 28.5% | 65.4% | 55.6% | 41.4% | 38% |
| Cn1cc(-c2cc(N)n3nc(-c4cn(C)c5ccc(Cl)cc45)cc3n2)c2cc(Cl)ccc21 | 88.5% | 90.4% | 107% | 75.1% | 123% | 88.9% | 84.8% | 107% | 73.5% | 90.7% |
| N#Cc1nc(-c2ccccc2)oc1S(N)(=O)=O | 46.2% | 79.1% | 74.1% | 84.2% | 135% | 49.2% | 77.4% | 95% | 82.7% | 64.1% |
| CC(C)(C)Nc1nc2c(OCCc3ccccc3)cccn2c1-c1ccccc1Cl | -25.8% (active) | 9.35% (active) | 10.9% | 13.5% | -22.7% (active) | 5.74% (active) | 8.2% (active) | -1.74% (active) | 5.82% (active) | 10.3% |
| OC1CCN(CCCOc2c3ccccc3nc3c2oc2ccc(Cl)cc23)CC1 | -3.88% (active) | 18.7% | 21.2% | 19.1% | 45.6% | 1.4% (active) | 27.7% | 32% | 21.5% | 35.9% |
| O=C(N/N=C/c1ccc[nH]1)c1[nH]c2ccc(Br)cc2c1-c1ccccc1 | -1.05% (active) | 13% | 43.7% | 33.2% | 36.7% | 8.52% (active) | 22.2% | 29.5% | 14.8% | 14.1% |
| CCOC(=O)c1c(Nc2ccccc2)nn2c(-c3ccco3)c(C#N)cnc12 | 79.3% | 82.1% | 109% | 86.6% | 109% | 100% | 131% | 72% | 80% | 87.8% |
| C=CCn1c(SCC(=O)c2ccc(Br)cc2)nnc1-c1c[nH]c2ccccc12 | 98.8% | 94.7% | 96.8% | 109% | 113% | 86.7% | 110% | 106% | 98.8% | 97% |
| Cc1nc2cnc(N)c(C#Cc3cncc(C(=O)Nc4ccc(Cl)c(C(F)(F)F)c4)c3)c2nc1C | -10.2% (active) | 69.7% | 54.5% | 65.2% | 120% | 16.9% | 39.3% | 35.4% | 63.9% | 109% |
| CSCCC(C(=O)O)N1C(=O)/C(=C/c2ccc(O)c(O)c2)SC1=S (stereo not given) | 110% | 108% | 94.6% | 101% | 110% | 98.9% | 111% | 104% | 108% | 95.1% |
| C#Cc1nc(C2=C(C)C(O)/C(=N/O)C2)cs1 (stereo not given) | -15.4% (active) | 94.3% | 100% | 89.6% | 111% | -41.6% (active) | 125% | 97.6% | 1% (active) | 89.9% |
| O=C(NNc1nc2cc(F)ccc2n2c(CN3CC4(COC4)C3)ccc12)c1cnccn1 | 22% | 8.35% (active) | 38.1% | 33.3% | 15.2% | 18.6% | 16.1% | 65.3% | 22% | 26.2% |
| [Cl][Ru].c1ccc(-c2cccc(-c3ccccn3)n2)nc1.c1ccc(-c2ccnc3c2ccc2c(-c4ccccc4)ccnc23)cc1 | -10.5% (active) | 68.2% | 68.1% | 47.3% | 46.8% | 21.4% | 13.8% | 13.4% | 71.5% | 14.2% |
| Cc1nc(-c2cc3ccccc3oc2=O)ccc1C(=O)/C=C/c1ccccn1 | -36.3% (active) | 69.3% | 60.7% | 85.2% | 116% | 7% (active) | 46.9% | 80.3% | 77.4% | 52.1% |
| c1ccc(CNc2ncnc3ccc(-c4cnc5[nH]ncc5c4)cc23)cc1 | 60.8% | 71.2% | 61.8% | 79.4% | 72.1% | 9.48% (active) | 67.1% | 45% | 81.9% | 18.5% |
